Experimental findings from paper PMC5700166 are described below.

Substitutions are numbered along the chain they refer to.

Holding throughout (test): protein-binding microarray (PBM); PBM: ~300 nM protein, 6 mM HEPES pH 7.8, 80 mM KCl, 0.5 mM EDTA, 0.5 mM EGTA, 6% glycerol, 35 ng/ul poly-dIdC, 1% milk, 1 h, room temperature; Ap Aiptasia and Nv Nematostella (sea anemones) / Co Capsaspora / Aq Amphimedon (sponge) / Dm Drosophila / Hu human; RHD is the Rel homology domain; high values mean tight binding
What all share (settings): dsDNA, one strand shown

The target in one experiment is T1, GST-Ap-NF-kB RHD (Exaiptasia pallida (Aiptasia), UniProt A0A913YAJ5 2-422).
T1 sequence: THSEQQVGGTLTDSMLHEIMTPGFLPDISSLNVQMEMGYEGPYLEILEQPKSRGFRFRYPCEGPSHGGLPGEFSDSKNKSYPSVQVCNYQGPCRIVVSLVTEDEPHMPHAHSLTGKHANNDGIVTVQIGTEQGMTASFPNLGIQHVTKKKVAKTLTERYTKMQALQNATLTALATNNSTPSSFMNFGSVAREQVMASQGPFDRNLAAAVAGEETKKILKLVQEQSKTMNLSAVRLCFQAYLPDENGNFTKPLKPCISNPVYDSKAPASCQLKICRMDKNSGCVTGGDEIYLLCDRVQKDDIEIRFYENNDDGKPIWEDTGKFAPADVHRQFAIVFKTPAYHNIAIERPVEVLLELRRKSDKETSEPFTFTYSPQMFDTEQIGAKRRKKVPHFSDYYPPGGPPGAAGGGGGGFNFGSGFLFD

Experiment [1] addresses T2, GST-Nv-NF-kB (Cys allele) (Nematostella vectensis, UniProt E5G601 2-411).
T2 sequence: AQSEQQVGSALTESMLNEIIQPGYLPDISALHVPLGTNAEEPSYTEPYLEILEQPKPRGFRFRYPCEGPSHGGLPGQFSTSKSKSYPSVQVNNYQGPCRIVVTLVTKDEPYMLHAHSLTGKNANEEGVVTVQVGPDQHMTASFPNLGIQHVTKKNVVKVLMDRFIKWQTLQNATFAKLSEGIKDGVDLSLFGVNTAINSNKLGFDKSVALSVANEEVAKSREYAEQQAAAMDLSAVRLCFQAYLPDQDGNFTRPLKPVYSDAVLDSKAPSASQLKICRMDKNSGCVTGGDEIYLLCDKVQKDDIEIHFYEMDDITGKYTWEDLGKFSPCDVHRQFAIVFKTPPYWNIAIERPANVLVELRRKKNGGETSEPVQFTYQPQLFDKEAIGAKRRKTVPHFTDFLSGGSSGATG

The target in experiment [2] is T3, GST-Nv-NF-kB (Ser allele) (Nematostella vectensis, UniProt A7UNT2 2-411).
T3 sequence: T2 sequence with Q21R, C66S, S207N, E215Q, V217A, E225K, A268E, D399E

In the next experiment the target is T4, GST-Co-NF-kB (Capsaspora owczarzaki, UniProt F1ARL5 200-546).
T4 sequence: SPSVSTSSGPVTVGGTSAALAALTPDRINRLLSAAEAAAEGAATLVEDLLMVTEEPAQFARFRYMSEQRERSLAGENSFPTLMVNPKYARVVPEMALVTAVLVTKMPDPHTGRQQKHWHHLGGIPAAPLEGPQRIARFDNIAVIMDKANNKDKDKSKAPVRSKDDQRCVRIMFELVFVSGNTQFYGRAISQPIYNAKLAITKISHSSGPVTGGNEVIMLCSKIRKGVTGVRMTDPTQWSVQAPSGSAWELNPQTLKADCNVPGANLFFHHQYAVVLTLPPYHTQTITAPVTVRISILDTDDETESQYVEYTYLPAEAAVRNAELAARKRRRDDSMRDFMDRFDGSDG

The target in another experiment is T5, GST-Dm-Relish (Drosophila melanogaster, UniProt Q94527 99-473).
T5 sequence: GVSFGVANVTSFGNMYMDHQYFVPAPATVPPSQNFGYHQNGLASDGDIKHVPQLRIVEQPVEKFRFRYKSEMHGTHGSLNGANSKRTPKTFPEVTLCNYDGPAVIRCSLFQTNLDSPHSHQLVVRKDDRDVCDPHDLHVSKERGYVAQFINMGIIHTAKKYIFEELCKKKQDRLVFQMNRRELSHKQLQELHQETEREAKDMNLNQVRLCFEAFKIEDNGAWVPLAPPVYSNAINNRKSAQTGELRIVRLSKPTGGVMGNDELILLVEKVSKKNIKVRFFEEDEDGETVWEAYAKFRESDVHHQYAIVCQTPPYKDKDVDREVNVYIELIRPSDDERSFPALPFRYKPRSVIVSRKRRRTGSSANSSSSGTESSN

Another experiment concerns the target T6, GST-Aq-NF-kB (Amphimedon queenslandica, UniProt A9Y5G7 2-389).
T6 sequence: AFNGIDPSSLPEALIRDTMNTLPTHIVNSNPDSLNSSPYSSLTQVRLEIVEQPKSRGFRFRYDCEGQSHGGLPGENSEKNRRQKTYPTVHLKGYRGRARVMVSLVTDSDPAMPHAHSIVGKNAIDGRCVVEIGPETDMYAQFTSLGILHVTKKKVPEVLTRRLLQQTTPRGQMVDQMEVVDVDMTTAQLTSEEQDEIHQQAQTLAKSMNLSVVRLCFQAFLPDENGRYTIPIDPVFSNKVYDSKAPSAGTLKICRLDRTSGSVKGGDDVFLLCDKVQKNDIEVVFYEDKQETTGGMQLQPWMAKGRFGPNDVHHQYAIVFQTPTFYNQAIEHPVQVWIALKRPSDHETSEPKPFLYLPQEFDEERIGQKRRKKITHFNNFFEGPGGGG

Another experiment deals with GST-Hu-p50 (Homo sapiens, UniProt P19838 7-356).
GST-Hu-p50, sequence (P19838 7-356): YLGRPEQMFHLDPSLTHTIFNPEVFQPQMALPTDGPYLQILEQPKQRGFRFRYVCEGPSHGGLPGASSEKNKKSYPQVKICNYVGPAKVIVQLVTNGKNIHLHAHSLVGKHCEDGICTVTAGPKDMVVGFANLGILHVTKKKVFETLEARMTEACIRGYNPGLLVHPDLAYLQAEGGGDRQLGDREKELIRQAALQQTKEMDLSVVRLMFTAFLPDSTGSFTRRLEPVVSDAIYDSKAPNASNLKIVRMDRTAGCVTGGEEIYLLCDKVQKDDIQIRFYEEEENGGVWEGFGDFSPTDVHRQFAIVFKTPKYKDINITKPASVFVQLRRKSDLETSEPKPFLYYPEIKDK

For “CCGATTAACATCAAAATTTCCCATGATGTTAATCGGGTCTTGATTCGCTTGACGCTGCTG”, the binding signal in the experiment with GST-Ap-NF-kB RHD came to 3.99 z-score; in experiment [1], 6.36 z-score; in experiment [2] it was 6.16 z-score; with GST-Co-NF-kB, 5.2 z-score; with GST-Dm-Relish, 4.56 z-score; with GST-Aq-NF-kB, 5.77 z-score. In the experiment with GST-Hu-p50, this sequence had a binding signal of 4.79 z-score.
For the sequence “CCGATTAACATCACCGGGAATTCTGATGTTAATCGGGTCTTGATTCGCTTGACGCTGCTG”, the binding signal in the experiment with GST-Ap-NF-kB RHD was 4.62 z-score; in experiment [1], 5.1 z-score; in experiment [2], 4.74 z-score; in the experiment with GST-Co-NF-kB, 5.5 z-score; with GST-Dm-Relish, 4.57 z-score; with GST-Aq-NF-kB it was 4.34 z-score. Further, in the experiment with GST-Hu-p50, the binding signal worked out at 4.01 z-score.
Turning to “CCGATTAACATCATCAGTTTCCCTGATGTTAATCGGGTCTTGATTCGCTTGACGCTGCTG”, the binding signal worked out at 2.11 z-score in the experiment with GST-Ap-NF-kB RHD; 3.16 z-score in experiment [1]; 4.41 z-score in experiment [2]; 2.69 z-score in the experiment with GST-Co-NF-kB; 2.58 z-score with GST-Aq-NF-kB; 1.61 z-score in the experiment with GST-Hu-p50.
In the case of “CCGATTAACATCACCACCCCCCCTGATGTTAATCGGGTCTTGATTCGCTTGACGCTGCTG”, the binding signal with GST-Ap-NF-kB RHD was determined as 4.06 z-score; in experiment [1], 3.75 z-score; in experiment [2] it was 3.44 z-score; in the experiment with GST-Co-NF-kB, 3.56 z-score; with GST-Dm-Relish, 4.58 z-score; with GST-Aq-NF-kB, 3.75 z-score. The binding signal with GST-Hu-p50 is 4.06 z-score.
Consider “CCGATTAACATCAACTTGGGAAATGATGTTAATCGGGTCTTGATTCGCTTGACGCTGCTG”, for which the binding signal with GST-Ap-NF-kB RHD amounted to 1.31 z-score; in experiment [1], 2.47 z-score; in experiment [2], 2.1 z-score; with GST-Co-NF-kB it was 2.33 z-score; with GST-Aq-NF-kB, 1.15 z-score; with GST-Hu-p50 it was 1.54 z-score.
For the sequence “CCGATTAACATCAGGGGAGTGGATGATGTTAATCGGGTCTTGATTCGCTTGACGCTGCTG”, the binding signal came to 3.01 z-score with GST-Ap-NF-kB RHD; 2.86 z-score in experiment [1]; 3.98 z-score in experiment [2]; 1.84 z-score with GST-Co-NF-kB; 2.85 z-score in the experiment with GST-Aq-NF-kB; 2.9 z-score in the experiment with GST-Hu-p50.
In the case of “CCGATTAACATCATGTACGGGAATGATGTTAATCGGGTCTTGATTCGCTTGACGCTGCTG”, the binding signal in the experiment with GST-Ap-NF-kB RHD came out at 1.13 z-score; in experiment [1], 2 z-score; in experiment [2] it was 1.46 z-score; in the experiment with GST-Co-NF-kB, 2.7 z-score; with GST-Aq-NF-kB, 3.27 z-score; in the experiment with GST-Hu-p50, 1.26 z-score.
“CCGATTAACATCAGGGGAGACAATGATGTTAATCGGGTCTTGATTCGCTTGACGCTGCTG”: the binding signal with GST-Ap-NF-kB RHD is 3.1 z-score; in experiment [1], 3.18 z-score; in experiment [2], 4.37 z-score; with GST-Co-NF-kB, 4.18 z-score; with GST-Aq-NF-kB, 2.2 z-score; in the experiment with GST-Hu-p50, 2.14 z-score.
For “CCGATTAACATCAAACTGGGAAATGATGTTAATCGGGTCTTGATTCGCTTGACGCTGCTG”, the binding signal with GST-Ap-NF-kB RHD is 1.13 z-score; in experiment [1], 2.35 z-score; in experiment [2], 1.79 z-score; with GST-Co-NF-kB, 2.64 z-score; with GST-Aq-NF-kB it was 1.06 z-score; in the experiment with GST-Hu-p50, 1.62 z-score.
In the case of “CCGATTAACATCAGGATTATCCCTGATGTTAATCGGGTCTTGATTCGCTTGACGCTGCTG”, the binding signal in the experiment with GST-Ap-NF-kB RHD turned out to be 2.26 z-score; in experiment [1] it was 2.9 z-score; in experiment [2] it was 1.47 z-score; with GST-Co-NF-kB, 2.37 z-score; in the experiment with GST-Aq-NF-kB it was 5.15 z-score; with GST-Hu-p50, 1.73 z-score.
Turning to “CCGATTAACATCAGATGGGAAAATGATGTTAATCGGGTCTTGATTCGCTTGACGCTGCTG”, the binding signal with GST-Ap-NF-kB RHD is 2.47 z-score; in experiment [1], 4.24 z-score; in experiment [2], 5.39 z-score; in the experiment with GST-Co-NF-kB, 2.47 z-score; with GST-Aq-NF-kB, 2.28 z-score; with GST-Hu-p50 it was 2.37 z-score.
With “CCGATTAACATCAATACTCCCCCTGATGTTAATCGGGTCTTGATTCGCTTGACGCTGCTG”, the binding signal with GST-Ap-NF-kB RHD amounted to 6.61 z-score; in experiment [1], 5.41 z-score; in experiment [2], 6.73 z-score; with GST-Co-NF-kB, 8.03 z-score; with GST-Dm-Relish, 3.95 z-score; in the experiment with GST-Aq-NF-kB it was 4.97 z-score. Further, the binding signal with GST-Hu-p50 came out at 6.4 z-score.
“CCGATTAACATCAAGTATTCCCCTGATGTTAATCGGGTCTTGATTCGCTTGACGCTGCTG”: the binding signal with GST-Ap-NF-kB RHD is 8.17 z-score; in experiment [1], 9.28 z-score; in experiment [2], 8.86 z-score; with GST-Co-NF-kB, 7.58 z-score; in the experiment with GST-Dm-Relish it was 7.14 z-score; with GST-Aq-NF-kB, 6.74 z-score. The sequence also registered a binding signal with GST-Hu-p50 of 5.87 z-score.
